From PubChem
The full list was thinned out, with hits kept by preference.
TTR transcr act: activators of transthyretin transcription | SH-SY5Y TTR promoter Gaussia luciferase, luminescence; 100% = recombinant luciferase protein wells | activation, % at 16.7 µM | 92,000 compounds, 1.3% hits | AID 1117267;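 active means activation above the mean of all tested compounds plus 3 SD, cut at about 9.5% in these data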;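 further: cells exposed to compounds for one day before reading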
TTR inh HuH7: HuH7 TTR transcription inhibition, counter-screen; shares compounds with TTR transcr act; HuH7 TTR promoter-Gaussia luciferase reporter, luminescence; 1,100 compounds, 4% hits; inhibition, % at 16.7 µM;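 active means average inhibition above the solvent-only control wells' mean plus 3 SD, cut at about 15% in these data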;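 further: inhibitors lower well luminescence so higher value means more inhibition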
TTR act confirm: confirmation of human transthyretin transcription activators; activation, % at 16.7 µM; shares compounds with TTR transcr act; SHSY5Y TTR promoter Gaussia luciferase, luminescence; 100% = purified Lucia enzyme wells, no cells; AID 1117280; 1,100 tested, under 10 active;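 active means mean activation above a set limit taken from the earlier primary screen, cut at about 11% in these data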
Each line names hits and unclear results; the compound was inactive in the other large screens (follow-up assays come after a bar, where shown).

COc1ccc(CN2CCN(S(=O)(=O)c3ccccc3)CC2)c(OC)c1OC	TTR transcr act 17 | TTR inh HuH7 inactive | TTR act confirm inactive
NC(=O)c1sc2nc(-c3ccco3)ccc2c1N	TTR transcr act 10 | TTR inh HuH7 inactive | TTR act confirm inactive
O=[N+]([O-])c1ccccc1S(=O)(=O)NCCSCc1ccco1	none
Cc1ccc(-c2nn(-c3ccccc3)cc2NC(=O)c2ccccc2)cc1	TTR transcr act 13.0 | TTR inh HuH7 inactive | TTR act confirm inactive
COc1ccc(NC(=O)Nc2ccc(Br)c(C)c2)cc1	none
O=C(O)C1(C(=O)O)CCCC1	none
Cc1csc(NC(=O)CCNS(=O)(=O)c2ccc3c(c2)c(=O)n(C)c(=O)n3C)n1	none
NS(=O)(=O)c1ccc(Cc2ncc(C(F)(F)F)cc2Cl)s1	none
C/C=C\C=C/C(=O)Nc1cccc(C2=NOC3(C2)C[C@@H](C(N)=O)N(C(=O)C2(C)CC2)C3)c1 (some centres undefined)	TTR transcr act 11
Cc1ccc(CN2CCCCC(NC(=O)c3ccc(F)c(F)c3)C2=O)cc1 (centres undefined)	none
COc1ccc(OCC(=O)NC(=S)Nc2ccc(S(=O)(=O)Nc3cc(C)on3)cc2)cc1	none
Cc1nc(CC(C)C)cc(C(=O)N2CCCC(Nc3ccc(C)c(C)c3)C2)n1 (centres undefined)	none
Cc1ccc(CCNC(=O)C2CCC(CNc3c(N4CCCC4)c(=O)c3=O)CC2)cc1 (centres undefined)	none
O=C1CCC[C@H]2C[C@H](NCc3cccc(I)c3)CC[C@]23CCCN13	none
CCCC[C@H](C(=O)N(CC)c1ccccc1)[C@@H](O)c1ccc(C(C)=O)cc1	none
CC1(c2nnnn2Cc2ccccc2)CCC(=O)N1CCc1c[nH]c2ccccc12 (centres undefined)	none
CCOc1ccc2nc(NC(=O)CSc3nc(SC)ns3)sc2c1	TTR transcr act 20 | TTR inh HuH7 inactive | TTR act confirm inactive
O=C(CCCCCN1C(=O)[C@@H]2Cc3ccccc3CN2C1=O)Nc1cccc(F)c1	none
Cc1ccc(C(=O)O/N=C(\c2ccccc2)c2cccnc2)cc1	none
CC(C)(C)OC(=O)C1[C@H](O)C=CC[C@H]1S(=O)c1ccccc1 (some centres undefined)	none
COc1ccc(NC(=O)CSc2nc3c(c(=O)n2-c2ccc(F)cc2)SCC3)c(OC)c1	TTR transcr act 15 | TTR inh HuH7 inactive | TTR act confirm inactive
Cc1ccc(NC2CCCN(C(=O)c3cc4ncccn4n3)C2)cc1C (centres undefined)	none
CC(C)Cn1c(-c2ccccc2)nc(=S)c2c1CCCC2	none
COCCNC(=O)c1c(N)[nH]c(C(=O)c2ccc(Br)cc2)c1-c1c(OC)ccc2ccccc12	none
COc1cccc(NC(=O)C2Cc3ccccc3CN2C(=O)c2ccco2)c1 (centres undefined)	none
O=C(Nc1ccc(C(=O)N2CCOCC2)cc1)c1cccc([N+](=O)[O-])c1	none
O=C(Nc1cc(Cl)ccc1N1CCOCC1)c1ccc2c(c1)OCCO2	none
CCc1ccc(-c2cc3c(=O)n(CC(=O)NCCN4CCCCC4C)nc(C)n3n2)cc1 (centres undefined)	none
Cc1cc(=O)n2nc(N3CCCC(C(=O)NCc4cccc(Br)c4)C3)sc2n1 (centres undefined)	none
COc1ccc(C(=O)N2CCC(=O)N(C(CO)Cc3ccccc3)CC2)cc1 (centres undefined)	TTR transcr act 13 | TTR inh HuH7 inactive | TTR act confirm inactive
CCCCn1c(N)c(N(CC(C)C)C(=O)c2cccc(OCc3ccccc3)c2)c(=O)[nH]c1=O	none
CCCCCCNC(=O)CCNC(=O)c1cc(OC)c(OC)c(OC)c1	none
NC(=O)C1CCCN(C(=O)CNC(=O)C23CC4CC(CC(C4)C2)C3)C1 (centres undefined)	none
O=C(Nc1ccc(OC(F)(F)F)cc1)Nc1nc2ncccn2c1-c1ccc(C(F)(F)F)cc1	none
C/C(=N\NC(=O)c1nn(C)c(C)c1Br)c1ccc(NC(=O)C2CCCC2)cc1	none
CC1(C)C(=O)Nc2ccccc2N1C(=O)COC(=O)Cc1ccccc1F	none
CN1C2=NC(c3ccccc3)CC(=O)N2/C(=C\c2ccccc2)C1c1ccccc1C(F)(F)F (centres undefined)	none
Cc1ccc2nc(C3CCCCC3)c(Cc3cccc(Cl)c3)n2c1	none
CC(CNC(=O)CC[C@H]1O[C@@H](n2cnc3c(NC(=O)c4ccccc4)ncnc32)[C@H](O)[C@@H]1O)c1ccccc1 (some centres undefined)	none
O=C1SCCC1NC(=O)C(c1ccccc1)c1ccccc1 (centres undefined)	TTR transcr act 18.1 | TTR inh HuH7 inactive | TTR act confirm inactive
COc1cc(C(=O)N2CCN(C(=O)c3ccco3)CC2)cc(OC)c1OC	none
S=c1[nH]nc(COc2ccccc2)n1/N=C/C=C/c1ccccc1	TTR transcr act 19.5 | TTR inh HuH7 inactive | TTR act confirm inactive
COc1cc(C(=O)OCC(=O)c2cc(C)n(CC3CCCO3)c2C)ccc1OCC(=O)N1CCOCC1 (centres undefined)	none
Oc1cccc2c3c(oc12)CCCC3	none
COc1ccc(C(CNC(=O)c2ccco2)N2CCCCC2)cc1 (centres undefined)	none
C/C=C\C(=O)Nc1cccc(C2=NOC3(C2)C[C@@H](C(N)=O)N(C(=O)C2(C)CC2)C3)c1 (some centres undefined)	none
O=C(CN1C(=O)C(=O)N(Cc2ccco2)C1=O)c1c[nH]c2ccccc12	TTR transcr act 10.9 | TTR inh HuH7 inactive | TTR act confirm inactive
CCCc1cc(Nc2ccc(C)cc2)n2ncnc2n1	none
COc1ccc(C(=O)NCc2nnc(SCC(=O)Nc3ccc4c(c3)OCO4)o2)cc1	none
O=C(CCSc1ccccc1)NCC1CCCO1 (centres undefined)	TTR transcr act 15 | TTR inh HuH7 inactive | TTR act confirm inactive
CC1CN(C(=O)c2ccccc2OCc2ccccc2Cl)CC(C)O1 (centres undefined)	none
COc1nc(-c2ccccc2)ncc1S(=O)(=O)c1ccccc1	none
CC1=C(C#N)C(NC(=O)c2ccc(C)cc2)(C(F)(F)F)C(=O)N1 (centres undefined)	none
COC(=O)C(Cc1c[nH]c2ccccc12)NC(=O)c1cccc(S(=O)(=O)N2CCCCC2)c1 (centres undefined)	none
CSc1ccc(CNCC(O)c2ccccc2)cc1 (centres undefined)	none
CC1(c2nnnn2-c2ccc3c(c2)OCCO3)CSCC(=O)N1CCc1c[nH]c2ccccc12 (centres undefined)	none
CCOC(=O)N1CCN(c2cc(=O)n(-c3ccc(OC)cc3)c(=O)[nH]2)CC1	TTR transcr act 9.7 | TTR inh HuH7 inactive | TTR act confirm inactive
COc1ccccc1OCCNC(=O)Nc1cc(F)c(F)cc1Cl	none
O=C(NC1CCCCC1)c1ccc([N+](=O)[O-])cc1	none
O=C(COC(=O)c1cnccn1)Nc1ncc(C(F)(F)F)cc1Cl	none
COc1ccc(S(=O)(=O)N2CCN(C(=O)CC3CC4CCC3C4)CC2)cc1 (centres undefined)	none
COC(=O)[C@]12C[C@H](CC(=O)N3CCCC3)C(=O)N(Cc3ccco3)C1=C[C@H](C1CCCC1)O[C@@H]2C	none
Cc1ccccc1CNS(=O)(=O)c1c(C)[nH]c(C)c1C(=O)N1CCCCC1	none
COc1ccc(S(=O)(=O)N(C)C[C@@H]2Oc3c(NC(=O)Nc4cccc5ccccc45)cccc3C(=O)N([C@@H](C)CO)C[C@H]2C)cc1	none
